Reference: PubChem BioAssay (NCATS)
Values without a mark were called inactive. Results filed as inconclusive are left out. A call without a number means that no potency is given here. Activity calls are given as the source filed them. Unless noted, calls come from the whole dose curve; as a rule, active = well fitted curve in the direction sought with a large enough effect; inconclusive = small, poorly fitted or top-dose-only effect, or another doubt; inactive = no such curve, though single readings can be large; an effect the other way counts as inactive or inconclusive.

Columns and labels:
[1] = Identifying Small Molecule Inhibitors of Pancreatic Cancer Stem Cells (SN12C, Adherent) (AID 1259358);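 note: potency is the fitted concentration of half-maximal effect; cell survival measured after 48 h of compound exposure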
How it was run: (§1)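 Viability is scored by CellTiter-Glo luminescence 48 h after dosing, expressed as percent activity against vehicle and no-cell references. Spheroid formats rely on cells cultured 14 days in stem cell media beforehand.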

[2] = Identifying Small Molecule Inhibitors of Pancreatic Cancer Stem Cells (Panc1, Spheroid) (AID 1259359); conditions: Panc1 spheroid cancer stem cell viability;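 note: potency is the fitted concentration of half-maximal effect; compound exposure lasted 48 h before reading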
How it was run: as §1

[3] = Identifying Small Molecule Inhibitors of Pancreatic Cancer Stem Cells (Panc1, Adherent) (AID 1259362); conditions: viability; note: potency is the fitted concentration of half-maximal effect
How it was run: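 Spheroids grown 14 days in stem cell media on hydrogel-coated nonadherent plates; 2D lines seeded directly. Compounds added after 4 h attachment, 48 h at 37C, 5% CO2; CellTiter-Glo luminescence normalized to DMSO (no inhibition) and no-cell wells (full inhibition).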

[4] = qHTS assay to identify small molecule inhibitors of chordoma cells - UCH-1 (AID 1259355); note: nearly all actives have a fitted effect of over 55% in size
How it was run: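 Luminescent ATP read-out (CellTiter-Glo, 30min at room temperature) measured viability of UCH-1 cells exposed for 48hr to test drugs at 15 concentrations, co-dosed with a five-agent combination of auranofin, camptothecin, doxorubicin, rubitecan and topotecan.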

[5] = qHTS assay to identify small molecule inhibitors of chordoma cells - UCH-2 (AID 1259356); note: series mostly up to about 46 µM
[6] = P-glycoprotein substrates identified in KB-8-5-11 adenocarcinoma cell line, qHTS therapeutic library screen (AID 1346987); note: nearly all actives have a fitted effect of over 65% in size
How it was run: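 KB-8-5-11, a colchicine-selected P-gp-overexpressing KB-3-1 subline, was grown without colchicine for the assay. Cells were seeded at 500 cells/well, dosed in concentration-response and incubated 72 h at 37 degree C, 5% CO2. Viability was read by CellTiter-Glo luminescence.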

[7] = NS1 protein of Zika virus - qHTS assay to identify small molecule inhibitors in human HEK 293 cells (AID 1347053); note: series mostly up to about 46 µM; nearly all actives have a fitted effect of over 55% in size
How it was run: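 HEK 293; 20 h pre-culture, 37 C/5% CO2; cpd 1 h pre-infection; ZIKV MR766, MOI = 0.5, 24 h, 37 C; TR-FRET NS1 readout (two anti-NS1 Abs); norm. to no-virus vs infected.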

[8] = qHTS of pediatric cancer cell lines to identify multiple opportunities for drug repurposing: Primary screen for TC32 cells (AID 1347089); note: nearly all actives have a fitted effect of over 60% in size
How it was run: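 Measured quantity: luminescence from CellTiter-Glo, reflecting metabolically active TC32 cells following 48 h of compound. Curves came straight from multi-point titrations, with 8 or 11 points in primary and 11 in confirmatory screening.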

[9] = qHTS of pediatric cancer cell lines to identify multiple opportunities for drug repurposing: Primary screen for DAOY cells (AID 1347090); note: series mostly up to about 46 µM; nearly all actives have a fitted effect of over 55% in size
How it was run: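 Eight- or eleven-point concentration series, 48 h treatment at 37 degrees C in growth media; readout CellTiter-Glo luminescence. Potency and efficacy were taken from the concentration-response curves.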

[10] = biological target: T1, Tyrosine-protein phosphatase non-receptor type substrate 1 (Homo sapiens) + Leukocyte surface antigen CD47 (Homo sapiens) (UniProt P78324+Q08722); test: CD47-SIRPalpha protein protein interaction - LANCE assay qHTS validation (AID 1347057; active = well fitted curve in the direction sought with a large enough effect in the signal ratio, with a control signal flat, not every such curve was filed as active; the % refers to the signal ratio; note: series mostly up to about 38 µM)
T1 sequence (P78324 whole entry, looked up): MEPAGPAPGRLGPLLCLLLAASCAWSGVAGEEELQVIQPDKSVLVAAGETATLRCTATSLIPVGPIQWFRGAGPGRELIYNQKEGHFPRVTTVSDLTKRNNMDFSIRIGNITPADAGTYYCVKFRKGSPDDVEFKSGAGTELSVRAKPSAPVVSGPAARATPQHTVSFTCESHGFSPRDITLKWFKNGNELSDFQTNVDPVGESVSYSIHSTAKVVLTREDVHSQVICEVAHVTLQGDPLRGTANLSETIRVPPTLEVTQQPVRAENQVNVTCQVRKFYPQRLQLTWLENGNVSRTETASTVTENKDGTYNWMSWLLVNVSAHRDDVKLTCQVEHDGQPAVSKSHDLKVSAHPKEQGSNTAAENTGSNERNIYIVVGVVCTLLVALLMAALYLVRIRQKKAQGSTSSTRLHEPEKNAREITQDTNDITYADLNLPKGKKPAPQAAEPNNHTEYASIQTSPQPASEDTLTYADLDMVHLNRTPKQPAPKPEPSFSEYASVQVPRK
T1 sequence (Q08722 whole entry, looked up): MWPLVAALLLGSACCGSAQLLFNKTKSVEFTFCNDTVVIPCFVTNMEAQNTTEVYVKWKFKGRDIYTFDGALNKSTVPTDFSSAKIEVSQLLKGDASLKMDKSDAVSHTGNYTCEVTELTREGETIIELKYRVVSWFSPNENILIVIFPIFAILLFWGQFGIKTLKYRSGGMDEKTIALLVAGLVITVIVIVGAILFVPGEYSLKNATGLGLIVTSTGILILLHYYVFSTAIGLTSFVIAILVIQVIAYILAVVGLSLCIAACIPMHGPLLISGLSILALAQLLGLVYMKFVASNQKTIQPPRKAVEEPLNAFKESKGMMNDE
How it was run: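 First, His-tagged CD47 and Eu-labelled anti-His antibody met the compound for 30 min; next, site-specifically biotinylated SIRPalpha was added for 30 min; finally streptavidin-APC was added before reading the TR-FRET ratio.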

[11] = biological target: T1, Tyrosine-protein phosphatase non-receptor type substrate 1 (Homo sapiens) + Leukocyte surface antigen CD47 (Homo sapiens); test: CD47-SIRPalpha protein protein interaction - HTRF assay qHTS validation (AID 1347058; active = well fitted curve in the direction sought with a large enough effect in the signal ratio, not every such curve was filed as active; the % refers to the signal ratio; note: series mostly up to about 38 µM)
How it was run: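 TR-FRET read (Ch1/Ch2 ratio) of soluble extracellular CD47 and Avi-biotinylated SIRPalpha domains in PBS pH 7.4 with 0.05% IGEPAL; 7-point compound titration. Sequential 30 min room-temperature steps; non-biotinylated SIRPalpha as control inhibitor.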

[12] = biological target: T1, Tyrosine-protein phosphatase non-receptor type substrate 1 (Homo sapiens) + Leukocyte surface antigen CD47 (Homo sapiens); test: CD47-SIRPalpha protein protein interaction - Alpha assay qHTS validation (AID 1347059);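 note: bead proximity luminescence from CD47 binding SIRPalpha after compound preincubation with SIRPalpha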
How it was run: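 Soluble extracellular domains: Avi-tag biotinylated SIRPalpha (25 nM) preincubated 30 min RT with compound, then 6His-CD47 (12.5 nM) 30 min; Ni-NTA acceptor and streptavidin donor beads (10 ug/mL) 30 min, AlphaScreen read. PBS pH 7.4, 0.05% IGEPAL.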

[13] = Natriuretic polypeptide receptor (hNpr1) antagonism - Pilot counterscreen GloSensor control cell line (AID 1347045; calls by dose curve; note: potency is the fitted concentration of half-maximal effect; for activity change, negative = inhibition: series mostly up to about 38 µM)
How it was run: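 HEK293 cGMP GloSensor cells preloaded 2 h with 2% GloSensor reagent, then compound 30 min before baseline luminescence read. Stimulated with 50 uM sodium nitroprusside, 20 min at room temperature, then read again; counterscreen for Npr1 antagonism.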

[14] = biological target: Atrial natriuretic peptide receptor 1 (Homo sapiens) (UniProt P16066); test: Natriuretic polypeptide receptor (hNpr1) antagonism - Pilot screen (AID 1347049; calls by dose curve;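 note: agonist-evoked cGMP luminescence read 20 min after hNppA addition; series mostly up to about 58 µM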)
Atrial natriuretic peptide receptor 1 (Homo sapiens), sequence (P16066 whole entry, looked up): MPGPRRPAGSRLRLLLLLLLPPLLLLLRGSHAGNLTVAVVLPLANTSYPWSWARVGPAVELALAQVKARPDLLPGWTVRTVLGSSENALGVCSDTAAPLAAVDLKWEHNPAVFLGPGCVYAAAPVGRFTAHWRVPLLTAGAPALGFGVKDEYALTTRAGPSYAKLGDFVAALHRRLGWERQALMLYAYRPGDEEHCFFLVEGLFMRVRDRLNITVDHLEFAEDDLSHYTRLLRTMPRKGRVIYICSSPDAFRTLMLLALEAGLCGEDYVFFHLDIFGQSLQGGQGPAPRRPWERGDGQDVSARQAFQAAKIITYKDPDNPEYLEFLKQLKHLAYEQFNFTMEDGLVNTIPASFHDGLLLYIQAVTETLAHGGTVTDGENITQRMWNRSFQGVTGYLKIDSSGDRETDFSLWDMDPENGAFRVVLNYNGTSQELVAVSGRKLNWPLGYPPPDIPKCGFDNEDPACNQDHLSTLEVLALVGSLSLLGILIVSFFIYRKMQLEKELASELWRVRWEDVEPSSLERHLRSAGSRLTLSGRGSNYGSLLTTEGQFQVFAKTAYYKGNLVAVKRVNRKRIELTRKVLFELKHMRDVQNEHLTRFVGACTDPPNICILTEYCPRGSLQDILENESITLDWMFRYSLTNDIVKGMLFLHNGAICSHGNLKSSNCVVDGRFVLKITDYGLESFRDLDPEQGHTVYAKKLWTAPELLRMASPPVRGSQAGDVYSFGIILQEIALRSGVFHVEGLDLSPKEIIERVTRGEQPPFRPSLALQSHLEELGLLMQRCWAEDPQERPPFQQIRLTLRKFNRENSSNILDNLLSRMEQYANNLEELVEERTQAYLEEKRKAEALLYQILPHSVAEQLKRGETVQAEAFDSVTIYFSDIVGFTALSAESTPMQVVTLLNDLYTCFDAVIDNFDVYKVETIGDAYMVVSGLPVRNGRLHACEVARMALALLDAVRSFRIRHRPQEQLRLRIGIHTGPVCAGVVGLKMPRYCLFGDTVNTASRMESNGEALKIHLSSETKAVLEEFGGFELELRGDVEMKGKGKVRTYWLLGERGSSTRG
How it was run: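 HEK293 cells co-expressing hNpr1 and the GloSensor pGS-40F cGMP luciferase sensor were preloaded with 2% GloSensor reagent for 2 h. Compounds were added for 30 min at room temperature, then cells were stimulated with 0.1 nM hNppA for 20 min before luminescence readout.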

[15] = biological target: Atrial natriuretic peptide receptor 2 (Homo sapiens) (UniProt P20594); test: Natriuretic polypeptide receptor (hNpr2) antagonism - Pilot subtype selectivity assay (AID 1347050; calls by dose curve)
Atrial natriuretic peptide receptor 2 (Homo sapiens), sequence (P20594 whole entry, looked up): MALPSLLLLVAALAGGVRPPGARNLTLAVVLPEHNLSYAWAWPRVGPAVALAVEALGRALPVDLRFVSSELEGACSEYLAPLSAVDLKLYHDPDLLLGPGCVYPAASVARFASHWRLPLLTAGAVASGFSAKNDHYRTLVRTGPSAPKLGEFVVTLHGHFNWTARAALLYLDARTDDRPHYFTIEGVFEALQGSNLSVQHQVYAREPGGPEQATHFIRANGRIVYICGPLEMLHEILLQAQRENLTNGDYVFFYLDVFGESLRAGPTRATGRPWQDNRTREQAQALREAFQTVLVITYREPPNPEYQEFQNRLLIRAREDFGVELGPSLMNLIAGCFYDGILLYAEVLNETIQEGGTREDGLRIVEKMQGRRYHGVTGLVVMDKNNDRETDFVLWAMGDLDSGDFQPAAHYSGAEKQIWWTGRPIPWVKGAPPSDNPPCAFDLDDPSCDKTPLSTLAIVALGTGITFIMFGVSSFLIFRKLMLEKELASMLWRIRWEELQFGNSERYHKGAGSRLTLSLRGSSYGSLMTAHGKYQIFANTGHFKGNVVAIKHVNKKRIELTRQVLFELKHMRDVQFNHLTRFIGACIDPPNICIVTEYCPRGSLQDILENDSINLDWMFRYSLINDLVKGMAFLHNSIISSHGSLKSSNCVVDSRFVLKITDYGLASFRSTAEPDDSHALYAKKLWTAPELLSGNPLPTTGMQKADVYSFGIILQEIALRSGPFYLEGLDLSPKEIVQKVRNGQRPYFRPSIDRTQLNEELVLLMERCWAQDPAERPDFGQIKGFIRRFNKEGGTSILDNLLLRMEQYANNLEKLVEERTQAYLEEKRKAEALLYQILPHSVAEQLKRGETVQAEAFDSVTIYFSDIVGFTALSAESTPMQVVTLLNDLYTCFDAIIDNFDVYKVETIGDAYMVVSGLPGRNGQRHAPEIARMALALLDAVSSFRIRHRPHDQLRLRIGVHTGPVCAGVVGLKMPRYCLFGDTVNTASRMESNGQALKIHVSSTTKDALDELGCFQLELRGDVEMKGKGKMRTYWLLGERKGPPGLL
How it was run: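 cGMP-sensor HEK293/hNpr2 cells; 2% GloSensor reagent 2 h RT; compounds 30 min; baseline luminescence read; 1 nM hNppC agonist 20 min RT; final luminescence read by CCD camera. Antagonism = reduced post-agonist signal.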

[16] = P-glycoprotein substrates identified in KB-3-1 adenocarcinoma cell line, qHTS therapeutic library screen (AID 1346986); note: nearly all actives have a fitted effect of over 60% in size
How it was run: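 Resistance attributable to P-gp was assessed by comparing AC50 in KB-8-5-11 with parental KB-3-1 and by tariquidar reversal. Cells were exposed 72 h and viability read by CellTiter-Glo.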

[17] = biological target: Parathyroid hormone/parathyroid hormone-related peptide receptor (Homo sapiens) (UniProt Q03431); test: qHTS for PTHR1 Agonists: Optimization Screen against the NCGC LOPAC library (AID 1347079);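 note: GloSensor cAMP luminescence in HEK-293 GP2 cells expressing human PTHR1 with IBMX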
Parathyroid hormone/parathyroid hormone-related peptide receptor (Homo sapiens), sequence (Q03431 whole entry, looked up): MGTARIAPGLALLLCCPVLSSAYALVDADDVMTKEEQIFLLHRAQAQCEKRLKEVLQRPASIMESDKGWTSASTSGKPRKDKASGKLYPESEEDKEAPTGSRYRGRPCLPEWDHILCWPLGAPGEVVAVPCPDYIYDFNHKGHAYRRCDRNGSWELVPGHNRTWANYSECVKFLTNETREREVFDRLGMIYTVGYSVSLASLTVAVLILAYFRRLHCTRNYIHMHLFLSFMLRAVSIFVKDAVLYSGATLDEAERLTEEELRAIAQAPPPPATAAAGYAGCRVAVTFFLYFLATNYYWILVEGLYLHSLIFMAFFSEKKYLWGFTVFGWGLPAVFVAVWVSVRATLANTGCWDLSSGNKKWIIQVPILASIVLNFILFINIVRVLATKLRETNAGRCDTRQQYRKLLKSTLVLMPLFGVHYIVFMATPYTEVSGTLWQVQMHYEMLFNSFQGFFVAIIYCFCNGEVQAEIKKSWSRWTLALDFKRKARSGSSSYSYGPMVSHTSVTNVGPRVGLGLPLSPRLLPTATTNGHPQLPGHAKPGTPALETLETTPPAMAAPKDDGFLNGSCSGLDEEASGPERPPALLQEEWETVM
How it was run: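 Agonist readout: GloSensor cAMP luminescence, read after 15 min at room temperature. HEK-293-derived GP2 line carries PTHR1; compounds tested as a titration for 1 hr at 37C in presence of IBMX. M-PTH (1-15) served as control.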

For `C=CCc1cccc(/C=N/NC(=O)CN2CCN(Cc3ccccc3)CC2)c1O`, which Potency [1] is on record?
The Potency was 10.5 µM (active).

And the Potency [2]?
The Potency was 26.4 µM (active).

What about the Potency [3] of the same compound?
The Potency was 4.18 µM (active).

Which Potency [4] does the source give for `c1ccc2sc(SN3CCOCC3)nc2c1` here?
Its Potency is “inactive”.

And the Potency [5]?
Its Potency is “inactive”.

And the Potency [6]?
The Potency was “inactive”.

What about the Potency [7] of the same compound?
The Potency was “inactive”.

What about the Potency [8] of the same compound?
Its Potency is “inactive”.

What about the Potency [9] of the same compound?
The Potency was “inactive”.

What does the source list for `Cc1c(N)c(=O)n(-c2ccccc2)n1C`?
Potency [6]: inactive; Potency [8]: inactive; Potency [9]: inactive

With `C=CCCCCCCCCC(=O)O` as the compound, how does the Potency [4] read?
Its Potency is “inactive”.

And the Potency [5]?
The Potency was “inactive”.

And the Potency [7]?
The Potency was “inactive”.

And the Potency [8]?
Its Potency is “inactive”.

What about the Potency [9] of the same compound?
Its Potency is “inactive”.

With `CN(CCCOc1ccc(Cc2ccccc2)cc1)CCC(=O)O` as the compound, how does the Potency [6] read?
Its Potency is “inactive”.

And the Potency [7]?
Its Potency is “inactive”.

And the Potency [10]?
Its Potency is “inactive”.

What about the outcome [11] of the same compound?
The outcome was “inactive”.

And the Potency [12]?
Its Potency is “inactive”.

What does the source list for `CCCCN(CC)c1nc(C)nc2c1c(C)cn2-c1c(C)cc(C)cc1C`?
Potency [6]: inactive; Potency [7]: inactive; Potency [10]: inactive; Potency [12]: inactive

With `C=CC(C)=C[C@@]1(C)SC(=O)C(C)=C1O` as the compound, how does the Potency [13] read?
The Potency was “inactive”.

And the Potency [14]?
Its Potency is “inactive”.

And the Potency [15]?
Its Potency is “inactive”.

What about the Potency [7] of the same compound?
The Potency was “inactive”.

And the Potency [10]?
The Potency was “inactive”.

What about the outcome [11] of the same compound?
The outcome was “inactive”.

And the Potency [12]?
Its Potency is “inactive”.

With `O=C(O)Cc1cccc(-c2cc(CCCCCCc3ccc(O[C@H]4O[C@H](CO)[C@@H](O)[C@H](O)[C@@H]4O)c(-c4cccc(CC(=O)O)c4)c3)ccc2O[C@H]2O[C@H](CO)[C@@H](O)[C@H](O)[C@@H]2O)c1` as the compound, how does the outcome [16] read?
The outcome was “inactive [at 0.354 µM]”.

And the activity change, negative = inhibition [7]?
Its activity change, negative = inhibition is -8.2% [at 0.593 µM].

What about the activity change, negative = cytotoxic [8] of the same compound?
Its activity change, negative = cytotoxic is 14.4% [at 0.594 µM].

And the activity change, negative = cytotoxic [9]?
Its activity change, negative = cytotoxic is 1% [at 0.597 µM].

For `O=C(Nc1ccc2c(c1)CCN(Cc1ncn[nH]1)C2)c1ccccc1-c1ccc(C(F)(F)F)cc1`, which Potency [6] is on record?
Its Potency is “inactive”.

And the Potency [10]?
The Potency was “inactive”.

What about the outcome [11] of the same compound?
Its outcome is “inactive”.

What about the Potency [12] of the same compound?
Its Potency is “inactive”.

For `CC(C(=O)O)c1ccc2c(c1)[nH]c1ccc(Cl)cc12` (stereo not drawn), which Potency [4] is on record?
The Potency was “inactive”.

What about the Potency [5] of the same compound?
The Potency was “inactive”.

And the Potency [7]?
Its Potency is “inactive”.

And the Potency [8]?
Its Potency is “inactive”.

And the Potency [9]?
The Potency was “inactive”.

Which results are given for `NC(=O)C(c1ccccc1)(c1ccccc1)[C@@H]1CCN(CCc2ccc3c(c2)CCO3)C1`?
Potency [4]: inactive; Potency [5]: inactive; Potency [7]: inactive; Potency [8]: inactive

What does the source list for `CCNc1nc2c(ncn2[C@H]2C[C@H](O)[C@@H](CO)O2)c(=O)[nH]1`?
Potency [16]: inactive; Potency [10]: inactive; outcome [11]: inactive; Potency [12]: inactive

Which Potency [16] does the source give for `Oc1cc(O)cc(/C=C/c2ccc(O)c(O)c2)c1` here?
Its Potency is “inactive”.

What about the Potency [13] of the same compound?
The Potency was 11.7 µM (active).

And the Potency [7]?
Its Potency is “inactive”.

And the Potency [10]?
The Potency was “inactive”.

Which results are given for `CCCC(=O)OC[C@@H](OC(=O)CCC)[C@@H](OC(=O)CCC)[C@H](Cn1c2nc(=O)[nH]c(=O)c-2nc2cc(C)c(C)cc21)OC(=O)CCC`?
Potency [4]: inactive; Potency [5]: inactive; Potency [8]: inactive; Potency [9]: inactive

Which Potency [4] does the source give for `Clc1ccccc1-c1nc(-c2ccncc2)no1` here?
Its Potency is “inactive”.

And the Potency [5]?
Its Potency is “inactive”.

And the Potency [7]?
The Potency was “inactive”.

What about the Potency [8] of the same compound?
Its Potency is “inactive”.

And the Potency [9]?
The Potency was “inactive”.

Which Potency [5] does the source give for `CN1[C@@H](CC(=O)c2ccccc2)CCC[C@H]1C[C@H](O)c1ccccc1` here?
The Potency was “inactive”.

What about the Potency [13] of the same compound?
The Potency was “inactive”.

What about the Potency [14] of the same compound?
Its Potency is “inactive”.

What about the Potency [15] of the same compound?
The Potency was “inactive”.

And the Potency [7]?
Its Potency is “inactive”.

And the Potency [10]?
The Potency was “inactive”.

What about the outcome [11] of the same compound?
The outcome was “inactive”.

And the Potency [12]?
The Potency was “inactive”.

And the Potency [17]?
The Potency was “inactive”.

For `O=c1[nH]c2ccccc2n1CCCN1CCN(C(c2ccccc2)c2ccccc2)CC1`, which Potency [4] is on record?
The Potency was “inactive”.

What about the Potency [5] of the same compound?
Its Potency is “inactive”.

What about the Potency [7] of the same compound?
Its Potency is “inactive”.

And the Potency [8]?
The Potency was “inactive”.

What about the Potency [9] of the same compound?
The Potency was “inactive”.

Which Potency [4] does the source give for `CC(N)C(=O)OC(C)(C)Cc1ccc(Cl)cc1` (stereo not drawn) here?
Its Potency is “inactive”.

What about the Potency [5] of the same compound?
Its Potency is “inactive”.

What about the Potency [13] of the same compound?
The Potency was “inactive”.

And the Potency [14]?
The Potency was “inactive”.

And the Potency [7]?
Its Potency is “inactive”.

And the Potency [10]?
The Potency was “inactive”.

And the outcome [11]?
Its outcome is “inactive”.

What about the Potency [12] of the same compound?
Its Potency is “inactive”.

And the Potency [17]?
Its Potency is “inactive”.

What about the Potency [8] of the same compound?
The Potency was “inactive”.

What about the Potency [9] of the same compound?
The Potency was “inactive”.

For `CCCCCCCCCCCCCCCCCC(=O)O`, which Potency [4] is on record?
The Potency was “inactive”.

And the Potency [5]?
Its Potency is “inactive”.

What about the Potency [6] of the same compound?
Its Potency is “inactive”.

What about the Potency [7] of the same compound?
Its Potency is “inactive”.

What about the Potency [8] of the same compound?
The Potency was “inactive”.

And the Potency [9]?
The Potency was “inactive”.

For `Cc1ccc(O)c(-n2nc3ccccc3n2)c1`, which Potency [4] is on record?
The Potency was “inactive”.

What about the Potency [5] of the same compound?
The Potency was “inactive”.

What about the Potency [6] of the same compound?
Its Potency is “inactive”.

And the Potency [8]?
Its Potency is “inactive”.

What about the Potency [9] of the same compound?
Its Potency is “inactive”.
